Test results: PubChem BioAssay AID488815 (Broad Institute, 2010)
Results with a measured potency or affinity are listed apart. Results filed as inconclusive are left out. How the calls were made is not given here.

Target: CAAX prenyl protease 1 (Saccharomyces cerevisiae (strain ATCC 204508 / S288c)) (UniProt P47154)
Experiment: Ste24 protease inhibitors, dose response, biochemical, S. cerevisiae, plate reader, cherry-pick (AID 488815);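 further: 0% = neutral control wells and -100% = no enzyme wells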
Details: yeast Ste24 protease activity; series mostly up to 10 µM; activity change, negative = inhibition: at the top concentration

CAAX prenyl protease 1 (Saccharomyces cerevisiae (strain ATCC 204508 / S288c)), sequence (P47154 whole entry, looked up): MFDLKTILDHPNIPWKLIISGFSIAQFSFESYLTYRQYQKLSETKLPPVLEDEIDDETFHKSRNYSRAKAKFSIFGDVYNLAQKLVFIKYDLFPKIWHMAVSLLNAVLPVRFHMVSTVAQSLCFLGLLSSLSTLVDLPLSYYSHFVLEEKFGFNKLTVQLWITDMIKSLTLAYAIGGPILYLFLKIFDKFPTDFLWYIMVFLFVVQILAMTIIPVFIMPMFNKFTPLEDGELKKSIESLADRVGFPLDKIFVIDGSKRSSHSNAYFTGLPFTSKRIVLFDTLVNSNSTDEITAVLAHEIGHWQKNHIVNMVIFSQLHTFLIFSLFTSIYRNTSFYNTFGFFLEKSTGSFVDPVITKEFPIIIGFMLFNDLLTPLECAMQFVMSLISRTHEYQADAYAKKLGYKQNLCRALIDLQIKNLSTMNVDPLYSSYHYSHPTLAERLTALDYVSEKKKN

Activity change, negative = inhibition, inactive:
O=C1NC2(C=Cc3c(ccc4ccccc34)O2)Oc2ccccc21 (stereo not drawn) 2.33%
C/C(CC1(O)C(=O)Nc2ccccc21)=N\O (stereo not drawn) 50%
Cc1ccc(S(=O)(=O)c2cn(C)c3cc(N4CCOCC4)c(F)cc3c2=O)cc1 -85.1%
COc1nc(-c2ccccc2)ccc1-c1noc(-c2ccccc2F)n1 1.66%
Cc1cccc(NS(=O)(=O)c2ccc(C)c(C(=O)OCC(=O)Nc3cc(C)on3)c2)c1 6.86%
CCCCNC(=S)N=Nc1c(O)n(Cc2ccccc2)c2ccccc12 41%
COc1ccccc1CC(=O)Nc1ccc2c(C)cc(=O)oc2c1 -51.4%
Cc1ccc(S(=O)(=O)CC(=O)N2CCN(c3ccccc3F)CC2)cc1 21.3%
COc1ccc(Cc2nc3ccc(C(=O)N4CCCC4)cc3o2)cc1 7.28%
CC(C)c1c(C(=O)N/N=C/c2cccc3ccccc23)nnn1-c1nonc1N 11.6%
COC(C[C@@H](O)C[C@H](O)[C@H](C)OCc1ccccc1)OC 10.2%
CCN1CCN(c2ccc(NC(=O)c3cccc(OCc4ccccc4)c3)cc2)CC1 8.02%
O=C(O)CCc1nc2cc(C(F)(F)F)ccc2n(Cc2ccccc2)c1=O 7.73%
CC(C)N1CCN(Cc2ccc(OCc3ccccc3)cc2)CC1CCO (stereo not drawn) 15.4%
Cc1ccc(C(=O)N2N=C(c3ccccc3O)CC2c2ccccc2)cc1 (stereo not drawn) 8.19%
O=C1C(Cc2c[nH]c3ccccc23)NC(=S)N1Cc1ccccc1 (stereo not drawn) 9.65%
Cc1ccc(/C=N/NC(=O)c2nnn(-c3nonc3N)c2C(C)C)o1 12.8%
Nc1nonc1-n1nnc(C(=O)N/N=C/c2ccoc2)c1CSc1ccccc1 8.69%
